The text below walks through data of ChEMBL document CHEMBL3988442, “University of Dundee, Small-Polar-MMV Screening Library” (2021).

In test [1] the target is T1, Aspartate--tRNA(Asp/Asn) ligase (Mycobacterium tuberculosis (strain ATCC 25618 / H37Rv)) (UniProt P9WFW3). Also: in the data most compounds retested in dose-response had high values.
T1 sequence (whole entry): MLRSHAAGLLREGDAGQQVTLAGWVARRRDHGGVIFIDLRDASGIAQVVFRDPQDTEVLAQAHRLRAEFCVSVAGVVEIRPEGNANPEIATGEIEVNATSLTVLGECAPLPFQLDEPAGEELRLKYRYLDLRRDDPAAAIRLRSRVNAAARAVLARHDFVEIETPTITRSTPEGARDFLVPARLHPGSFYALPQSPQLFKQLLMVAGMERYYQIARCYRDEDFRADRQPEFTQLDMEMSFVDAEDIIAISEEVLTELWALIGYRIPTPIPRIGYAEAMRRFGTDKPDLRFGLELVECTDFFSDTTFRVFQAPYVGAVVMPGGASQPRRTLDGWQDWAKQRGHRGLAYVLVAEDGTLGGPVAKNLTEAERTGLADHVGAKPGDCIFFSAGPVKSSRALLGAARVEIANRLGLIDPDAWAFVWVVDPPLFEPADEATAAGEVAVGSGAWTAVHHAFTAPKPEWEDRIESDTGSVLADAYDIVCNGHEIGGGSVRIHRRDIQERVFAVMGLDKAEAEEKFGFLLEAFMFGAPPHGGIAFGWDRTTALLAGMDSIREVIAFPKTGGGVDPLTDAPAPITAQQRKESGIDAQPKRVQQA
Kind of test: Assay for Asp RNA synthetase-1 from Mycobacterium tuberculosis. It is filed as functional. Set-up: scale not given: direction of the effect not stated beside the values. Particulars: 30 µM.

Test [2] addresses Shiga toxin 2 (Escherichia coli O157:H7) (UniProt P09385+P09386). Kind of test: E. coli 0.157:H7 Shiga Toxin SOP - stx2 screening assay. The format is functional. Particulars: 30 µM. Set-up: scale not given: direction of the effect not stated beside the values.

Structures are written as SMILES.

For `CCCc1nc(C)c(C(=O)NCCN2CCN(CC)CC2)s1`, the Percent Effect is -0.278% in test [1] and -15.4% in test [2].
Turning to `Cc1nc(CN2CCOC(Cn3cncn3)C2)nc2ccccc12` (configuration not stated), the values for the Percent Effect in test [1] and in test [2] were -2.91% and 16.4%, respectively.
For `OCC1CCCN1c1cc(N2CCC(OC3CCCC3)CC2)ncn1` (configuration not stated) the same measures were -1.79% and 7.55%.
As for `Cc1cccc(C(=O)Nc2ccc(OC3CCN(C)CC3)cc2)c1`, the Percent Effect in test [1] was 0.862%; in test [2], -60.2%.
In the case of `O=C(NCCN1CCCCCC1=O)c1ccn(-c2ccc(F)cc2)n1`, the Percent Effect in test [1] was found to be 3.8%; in test [2], 14.8%.
For `COC(=O)CCNC(=O)C1CC(=O)N(C2CCCC2)C1` (configuration not stated) the same measures were 0.859% and -13.4%.
Regarding `Cn1cnnc1S(=O)(=O)C1CCN(S(=O)(=O)C2CC2)CC1`, the Percent Effect in test [1] is -0.604%; in test [2], -7.38%.
Take `CCCNC(=O)NCc1cccnc1OC`: the Percent Effect in test [1] was -6.48%; in test [2] it was -26.6%.
`CC(C)(O)CN1CCN(C(=O)c2cc(Cl)cc3cccnc23)CC1`: the figures for the Percent Effect in test [1] and in test [2] were -3.59% and -18%, respectively.
With `COCCO[C@@H]1C[C@H]2CN(C(=O)c3cnccn3)CCN2C1`, the results for the Percent Effect in test [1] and in test [2] were 6.43% and -13%, respectively.
As for `COc1nccc(N2CCN(Cc3ccc(C)cc3)C(=O)C2)c1C#N`, the Percent Effect in test [1] is 3.98%; in test [2], -64.8%.
As to `c1ccc(-n2ccc(CN3CCCC3Cn3cccn3)n2)cc1` (configuration not stated), the Percent Effect in test [1] was 4.81%; in test [2], -19.3%.
For `CCC1=N[C@@]2(CC[C@@H]3CN(C(=O)NCc4ccccc4)C[C@@H]32)C(=O)N1C` the same measures were 2.18% and 3.06%.
The like results for `Cc1noc([C@H]2CC[C@@H]3[C@@H](CCN3S(C)(=O)=O)O2)n1` were, in that order, 2.38% and -3.33%.
For `CCc1nnc2n1CCN(Cc1csc(-c3cnn(C)c3)n1)C2`, the Percent Effect was 6.46% in test [1] and -29.4% in test [2].
In the case of `CCc1nc(N)sc1C(=O)N1CCCC(CCc2ccccc2C)C1` (configuration not stated), the results for the Percent Effect in test [1] and in test [2] were 6.53% and -7.07%, respectively.
For the molecule `CN(C(=O)Cn1nc(-c2cccs2)ccc1=O)C1CCS(=O)(=O)C1` (configuration not stated), the results for the Percent Effect in test [1] and in test [2] were 1.02% and -35.1%, respectively.
As to `Cn1cc(CN2CCC(F)(F)C3(CCN(c4cnccn4)C3)C2)cn1` (configuration not stated), the values for the Percent Effect in test [1] and in test [2] were -3.65% and -4.7%, respectively.
With `Cc1nc(Nc2ncccn2)cc(C2CCCN2C2CCOCC2)n1` (configuration not stated), the figures for the Percent Effect in test [1] and in test [2] were 2.13% and -0.835%, respectively.
As for `CN1CC(=O)N(c2ccsc2)CC12CCN(C(=O)c1ccccc1)C2` (configuration not stated), the Percent Effect is 2.85% in test [1] and -3.66% in test [2].
On to `Cc1cnn(CCNCC(=O)NCC2(c3ccccc3)CCC2)c1`, for which the values for the Percent Effect in test [1] and in test [2] were 4.12% and 22.9%, respectively.
For `CCN1CCC(NC(=O)CN2CCc3c(ncn3C)C2)CC1` the same measures were -4.88% and 19.9%.
For `CCc1nc(C2CCCN2C(=O)CCn2cncn2)no1` (configuration not stated) the same measures were 3.36% and 5.08%.
Take `CN(Cc1ccc(Cl)s1)C(=O)NCc1nnc2n1CCC2`: the values for the Percent Effect in test [1] and in test [2] were 0% and 27.4%, respectively.
Turning to `Cc1nc2c(c(C)c1CC(=O)NCc1cccc(C#N)c1)c(=O)[nH]n2C`, the figures for the Percent Effect in test [1] and in test [2] were 0.634% and 25.4%, respectively.
Take `CN(C)C(=O)C1CN(Cc2c[nH]cn2)CCN(C2CCOCC2)C1` (configuration not stated): the Percent Effect in test [1] is 0.313%; in test [2], -8.14%.
For `Cc1nnc2n1CCN(CCC(=O)Nc1sccc1C#N)C2`, the Percent Effect in test [1] turned out to be 1.26%; in test [2], 22.9%.
Consider `CC(C)c1noc(C(C)N2CCN(CCN3CCCC3=O)CC2)n1` (configuration not stated), for which the Percent Effect in test [1] is 1.45%; in test [2], 17.6%.
In the case of `CC(=O)N1CCCC(Cc2cncc(Br)c2)CC1` (configuration not stated), the Percent Effect in test [1] is -0.223%; in test [2], -11%.
As for `Cc1nc(CN2CCCN(C(=O)C(C)OCC3CC3)CC2)cs1` (configuration not stated), the Percent Effect in test [1] was -3.97%; in test [2], -12.8%.
Consider `COC(=O)C(NC(=O)COC1CCCC1)c1cc(F)ccc1F` (configuration not stated), for which the values for the Percent Effect in test [1] and in test [2] were -3.52% and -22.4%, respectively.
For `COCCN1CCC(N(Cc2noc(C3CC3)n2)C(C)=O)C1` (configuration not stated), the Percent Effect is -1.46% in test [1] and 29.5% in test [2].
Turning to `O=C(Cc1cccc(Cl)c1)N[C@@H]1CCNC[C@H]1O`, the Percent Effect in test [1] is -3.06%; in test [2] it was 49.4%.
With `CC(C)c1cc(C(=O)N2CCN(Cc3ccsc3)CC2)n[nH]1`, the results for the Percent Effect in test [1] and in test [2] were -1.06% and 9.72%, respectively.
For `CC(Cn1cccn1)NC(=O)NCc1cccnc1OC1CCCC1` (configuration not stated) the same measures were -4.78% and -7.65%.
In the case of `CN(Cc1nnc(C2CC2)n1C)C1CCN(Cc2ccon2)C1` (configuration not stated), the Percent Effect in test [1] stood at 12.3%; in test [2], 14.2%.
For the molecule `CCOc1cc(C)nc(N2CCN(C(=O)c3ccnn3C)CC2)n1`, the Percent Effect in test [1] is -2.8%; in test [2] it was 2.54%.
With `O=C(NCc1cc(=O)n2c(n1)CN(CC1CCOC1)CCC2)C1CC1` (configuration not stated), the Percent Effect in test [1] was -1%; in test [2] it was -24.3%.
Turning to `Cc1ccccc1CN1CCN(CC(=O)Nc2cccnc2)CC1`, the Percent Effect in test [1] was -2.08%; in test [2], 17%.
Take `O=C(CCC(=O)N1CCCC1c1cccs1)N1CCc2sccc2C1` (configuration not stated): the figures for the Percent Effect in test [1] and in test [2] were -0.31% and -7.21%, respectively.
Take `Cc1nnc(N2CCC(CS(N)(=O)=O)CC2)c(C#N)c1C`: the Percent Effect stood at 6.31% in test [1] and 21.6% in test [2].
For `CC(C)(CO)NC(=O)C1CCC(=O)N(Cc2ccc(Cl)cc2)C1` (configuration not stated) the same measures were -3.12% and 0.664%.
Turning to `Cc1cc(C)n(CC(=O)N2CCC(c3nc(C)no3)CC2)n1`, the Percent Effect was 3.56% in test [1] and 3.16% in test [2].
Consider `Cc1nc[nH]c1CN1CCN(C(=O)c2cccs2)[C@H]2CS(=O)(=O)C[C@H]21`, for which the Percent Effect is -4.62% in test [1] and 10% in test [2].
In the case of `COc1ccc(F)c(CN2CCC(c3cc(O)nc(C)n3)C2)c1` (configuration not stated), the Percent Effect was -6.3% in test [1] and -8.55% in test [2].
Turning to `c1cnn(Cc2nnc3n2CCCN(CC2CCOCC2)C3)c1`, the figures for the Percent Effect in test [1] and in test [2] were 2.52% and 18.5%, respectively.
For the molecule `COc1ccc(C2CC(=O)Nc3c2cnn3C)cc1` (configuration not stated), the Percent Effect was -0.607% in test [1] and -21.4% in test [2].
For `COc1ccccc1OCCN1CCC(N2CCNC2=O)CC1` the same measures were -1.95% and 21%.
Turning to `Cc1cnn(C2CCCN(C(=O)Cc3ccc(-n4cccn4)cc3)C2)c1` (configuration not stated), the Percent Effect is -4.37% in test [1] and 4.84% in test [2].
Consider `O=C(C1CC1)N1CC[C@H](O)[C@@H]1Cc1ccccc1`, for which the Percent Effect was -2% in test [1] and 1.84% in test [2].
`COc1cccc(CCC(=O)N2CCCCC2Cn2cccn2)c1` (configuration not stated): the Percent Effect in test [1] came out at 1.44%; in test [2], 22.5%.
